KCNQ2 block – rat KCNQ2 potassium channel inhibitors, primary screen, cell-based, CHO-K1, FluxOR thallium flux, B-score. B-score at 10 µM. Potassium voltage-gated channel subfamily KQT member 2 (Rattus norvegicus), O88943. 20 min; stronger effect = lower value. 310,000 compounds, 1.1% hits;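 active means fluorescence ratio B-score at most minus 3 library SDs, with starting brightness B-score within 2 library SDs, cut at about -5.5 in these data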
KCNQ2 pot – potentiators of rat KCNQ2 potassium channel; 310,000 compounds, 0.54% hits; CHO-K1 KCNQ2, FluxOR thallium flux fluorescence; stronger effect = higher value; B-score at 10 µM; Potassium voltage-gated channel subfamily KQT member 2 (Rattus norvegicus), O88943;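 active means fluorescence ratio B-score at least 3 SD of library B-scores, with initial fluorescence B-score within 3 of them, cut at about 5.3 in these data; same plate scores as AID 2156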;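 further: B-score of peak minus minimum over baseline fluorescence ratio after K+ and Tl+ stimulus; positive B-score means potentiation of KCNQ2 with more thallium influx and brighter signal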
Kir21 confirm – mouse Kir2.1 channel blockers, retest, confirmation, cell-based, FluxOR thallium flux, duplicate; shares compounds with KCNQ2 pot; Kir2.1-expressing cells, FluxOR thallium flux fluorescence; stronger effect = lower value; Tl flux remaining, % of negative control (stronger effect = lower value), % at 10 µM; 2,300 compounds, 41% hits;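 active means Primary-screen hit whose thallium flux fell at least 3 control SD below untreated wells in both duplicates, with normal baseline fluorescence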
HEK293 Tl flux – alters thallium flux in parental HEK293 cells, Kir2.1 counter-screen. shares compounds with KCNQ2 pot. 2,300 compounds, 19% hits. FluxOR thallium flux fluorescence; 0% = unstimulated blank wells. FluxOR signal as % of negative control (100 = no effect), % at 10 µM. AID 2105;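 active means dye signal at least 3 control SD above or below untreated wells in both duplicates, raw fluorescence within 3, either direction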;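 further: percent is based on the flux ratio of peak minus minimum fluorescence over baseline F0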
CHO-K1 ctr – nonspecific thallium flux increase in parental CHO-K1, confirmation, counter-screen for KCNQ2 potentiator project, cell-based, FluxOR thallium flux, duplicate; 1,200 compounds, 43% hits; AID 2282, 2010; shares compounds with KCNQ2 pot; parental CHO-K1 cells, FluxOR thallium flux fluorescence; zero = vehicle mean+3SD, 100% = vehicle-minus-blank window; activity increase over 3SD of controls, % at 10 µM;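 active means signal rise of at least 3 SD above the untreated control mean, in both duplicate wells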;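 further: counter screen of KCNQ2 potentiator hits so any rise reflects channel-independent effects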
KCNQ1 sel pot – human KCNQ1 channel potentiation off-target, confirmation, selectivity assay for KCNQ2 potentiator project, cell-based, CHO, FluxOR thallium flux; shares compounds with KCNQ2 pot; activation over 3SD threshold, % at 10 µM; CHO KCNQ1 stable, FluxOR thallium flux fluorescence; beyond 3SD, as % of vehicle-control signal; 1,200 compounds, 28% hits;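 active means fluorescence ratio rise of at least 3 SD of vehicle wells above their mean, in both replicate wells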
KCNQ2 pot conf – rat KCNQ2 channel potentiators, confirmation, cell-based, CHO, FluxOR thallium flux, duplicate | shares compounds with KCNQ2 pot | CHO-KCNQ2 cells, FluxOR thallium flux fluorescence | potentiation, less the hit threshold, % at 10 µM | 1,200 compounds, 68% hits | AID 2287, 2010;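 active means fluorescence ratio rising 3 SD or more over the vehicle control mean in both replicates, plus primary screen hit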;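 further: peak minus minimum thallium fluorescence divided by baseline after K/Tl stimulus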
Kir21 spec – mouse Kir2.1 channel activation off-target, confirmation, selectivity assay for KCNQ2 potentiator project, cell-based, HEK293, FluxOR thallium flux. shares compounds with KCNQ2 pot. HEK293 Kir2.1, FluxOR thallium flux fluorescence. activity over 3SD threshold, % at 10 µM. 1,200 compounds, 2% hits. AID 2345, 2010;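 active means fluorescence ratio rise of at least 3 SD above the vehicle-control mean, seen in both replicates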
KCNQ2 W236L pot – potentiators of retigabine-insensitive KCNQ2 W236L, mechanism study for KCNQ2 potentiator project, cell-based, rat KCNQ2 W236L, CHO, automated patch clamp. shares compounds with KCNQ2 pot. automated patch clamp current. current increase over 3SD of negative controls (%), stronger effect = higher value, % at 25 µM. 940 compounds, 10% hits;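 active means current increase at least 3 SD of the untreated controls above them in both duplicate recordings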
Target sequence (O88943 whole entry W236L, looked up): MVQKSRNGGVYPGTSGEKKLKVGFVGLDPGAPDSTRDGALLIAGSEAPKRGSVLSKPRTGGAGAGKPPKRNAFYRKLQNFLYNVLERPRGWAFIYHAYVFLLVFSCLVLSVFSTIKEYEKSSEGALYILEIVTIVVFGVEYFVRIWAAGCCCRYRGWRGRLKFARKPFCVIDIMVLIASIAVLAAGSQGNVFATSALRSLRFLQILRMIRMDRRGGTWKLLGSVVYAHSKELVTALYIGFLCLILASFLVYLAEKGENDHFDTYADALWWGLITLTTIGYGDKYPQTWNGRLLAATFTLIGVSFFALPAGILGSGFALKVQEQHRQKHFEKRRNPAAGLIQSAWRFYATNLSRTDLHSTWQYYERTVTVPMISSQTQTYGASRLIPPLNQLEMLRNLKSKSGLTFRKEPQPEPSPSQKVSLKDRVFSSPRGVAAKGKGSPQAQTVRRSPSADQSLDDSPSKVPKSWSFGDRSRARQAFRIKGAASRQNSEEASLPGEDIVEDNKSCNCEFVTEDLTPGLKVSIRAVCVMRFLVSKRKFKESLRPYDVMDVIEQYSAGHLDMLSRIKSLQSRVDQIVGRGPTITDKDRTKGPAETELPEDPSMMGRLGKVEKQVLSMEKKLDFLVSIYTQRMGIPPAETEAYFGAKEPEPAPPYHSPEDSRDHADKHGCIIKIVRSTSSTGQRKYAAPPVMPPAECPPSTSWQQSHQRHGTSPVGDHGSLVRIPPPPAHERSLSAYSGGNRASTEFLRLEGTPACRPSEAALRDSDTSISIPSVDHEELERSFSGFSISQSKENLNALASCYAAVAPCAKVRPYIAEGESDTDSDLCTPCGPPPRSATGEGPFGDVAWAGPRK
Of the large screens only hits and unclear results are named; the others gave an inactive call (follow-up assays come after a bar, where shown). Compounds with a hit are over-represented: about 1.6% of the library has one in this group of screens.

CC(=O)NCC(=O)OCC(=O)N1c2ccccc2Sc2ccccc21	none
CCCCCC/C(C)=C1/SC(=S)NC1=O	KCNQ2 pot 22 | Kir21 confirm inactive | HEK293 Tl flux 438% | CHO-K1 ctr 6.0 | KCNQ1 sel pot inactive | KCNQ2 pot conf 104 | Kir21 spec inactive | KCNQ2 W236L pot 71%
CCN(CC)C(=O)C1(P(=O)(c2ccccc2)c2ccccc2)CCC1	none (no result: KCNQ2 pot)
CC(=O)CSc1ncnc2sc3c(c12)CCC(C)C3 (stereo not given)	KCNQ2 pot 15 | Kir21 confirm inactive | HEK293 Tl flux 455% | CHO-K1 ctr 1.6 | KCNQ1 sel pot inactive | KCNQ2 pot conf 93 | Kir21 spec inactive | KCNQ2 W236L pot inactive
CCc1cccc(C)c1NC(=O)CN1CCN(S(=O)(=O)c2ccc(C(C)(C)C)cc2)CC1	KCNQ2 pot 5.32 | Kir21 confirm inactive | HEK293 Tl flux inactive | CHO-K1 ctr 63.4 | KCNQ1 sel pot inactive | KCNQ2 pot conf inactive | Kir21 spec inactive
CCN(CC)CCn1c(NCc2ccco2)nc2ccccc21	none
CCOC(=O)CNC(=O)C12CC3CC(CC(C3)C1)C2	none
CCN(CC)S(=O)(=O)c1ccc2c(c1)nc(CCC(=O)Nc1ccc(N3CCOCC3)cc1)n2C	none (no result: KCNQ2 pot)
CCOC(=O)c1sc2ncnc(Nc3cccc(C(=O)O)c3)c2c1C	none
Cc1ccc(NC(=O)Cn2c(=O)oc3ccccc32)c(C)c1	none (no result: KCNQ2 pot)
Cc1ccccc1-n1ncc2c1CC(C)(C)CC2NC(=O)CCN1CCCCC1=O (stereo not given)	none
COc1ccc(C(OCC(O)CNCCc2ccc(S(N)(=O)=O)cc2)c2ccc(OC)cc2)cc1 (stereo not given)	none
CCn1c(-c2cc(-c3ccc(C)cc3)nc3ccccc23)n[nH]c1=S	none (no result: KCNQ2 pot)
CCn1c(=S)[nH]c2c(c1=O)C(C)(C)Cc1ccccc1-2	KCNQ2 pot 12 | Kir21 confirm inactive | HEK293 Tl flux 288% | CHO-K1 ctr 4.3 | KCNQ1 sel pot inactive | KCNQ2 pot conf 28 | Kir21 spec inactive | KCNQ2 W236L pot inactive
Fc1ccccc1CSc1ncnc2sc3c(c12)CCCC3	none (no result: KCNQ2 pot)
O=c1c2ccccc2nc(-c2ccc(Cl)c(Cl)c2)n1O	KCNQ2 pot 14.6 | Kir21 confirm inactive | HEK293 Tl flux 313.5% | CHO-K1 ctr inactive | KCNQ1 sel pot inactive | KCNQ2 pot conf 49.7 | Kir21 spec inactive | KCNQ2 W236L pot inactive
Cc1cccc(C)c1C(=NCCCN(C)C)c1ccccc1	none
Nc1nc(C2CC2)c(Sc2sc(N)nc2C2CC2)s1	none (no result: KCNQ2 pot) | Kir21 confirm 74% | HEK293 Tl flux inactive
CC(=O)Nc1ccc(S(=O)(=O)NCC2CCC(C(=O)NCCCN(C)Cc3ccccc3)CC2)cc1 (stereo not given)	none (no result: KCNQ2 pot)
O=C(Cc1c(F)cccc1Cl)Nc1ccccc1N1CCCCC1	none (no result: KCNQ2 pot)
O=C(COc1cccc2cccnc12)N/N=C/c1ccc(O)cc1	none
CC(=O)Nc1ccc(/C=N/NC(=S)NC(C)C)cc1	none
COc1ccccc1N1CCN(Cc2ccc(O)c3ncccc23)CC1	KCNQ2 pot 6.5 | Kir21 confirm inactive | HEK293 Tl flux 126% | CHO-K1 ctr inactive | KCNQ1 sel pot inactive | KCNQ2 pot conf 3.8 | Kir21 spec inactive | KCNQ2 W236L pot inactive
CC(C)c1ccc(N2C(=NC(=O)C3CCCO3)SC3CS(=O)(=O)CC32)cc1 (stereo not given)	none
COc1ccc(-c2csc(NC(=S)NC(=O)c3cccs3)n2)cc1Br	KCNQ2 pot 7.07 | Kir21 confirm inactive | HEK293 Tl flux 70.0% | CHO-K1 ctr inactive | KCNQ1 sel pot inactive | KCNQ2 pot conf inactive | Kir21 spec inactive
O=C(N/N=C/c1cccc(Oc2ccccc2)c1)c1cc[n+]([O-])cc1	none (no result: KCNQ2 pot)
O=C(c1ccc(Cl)cc1)N1CCc2c([nH]c3ccccc23)C1C(F)(F)F (stereo not given)	KCNQ2 pot 8 | Kir21 confirm inactive | HEK293 Tl flux inactive | CHO-K1 ctr 16 | KCNQ1 sel pot inactive | KCNQ2 pot conf 2.7 | Kir21 spec inactive | KCNQ2 W236L pot inactive
O=C(Cc1ccc(Br)cc1)Nc1ccccc1N1CCCC1	KCNQ2 pot 17.9 | Kir21 confirm inactive | HEK293 Tl flux inactive | CHO-K1 ctr inactive | KCNQ1 sel pot inactive | KCNQ2 pot conf 52.0 | Kir21 spec inactive | KCNQ2 W236L pot inactive
COc1ccc2oc(C(=O)OCC(=O)N(C)CC(=O)Nc3ccc(C)cc3)c(C)c2c1	KCNQ2 pot 7.4 | Kir21 confirm inactive | HEK293 Tl flux inactive | CHO-K1 ctr 32 | KCNQ1 sel pot inactive | KCNQ2 pot conf inactive | Kir21 spec inactive
O=C(Nc1ccc(Br)cc1)c1ccc(-n2cnnn2)cc1	none
O=C(COc1cccc(NC(=O)c2cccc([N+](=O)[O-])c2)c1)c1ccc(Br)cc1	KCNQ2 pot 8.9 | Kir21 confirm inactive | HEK293 Tl flux inactive | CHO-K1 ctr 3.8 | KCNQ1 sel pot inactive | KCNQ2 pot conf 12 | Kir21 spec inactive | KCNQ2 W236L pot inactive
O=C(Oc1c(-c2ccccc2)oc2ccccc2c1=O)c1ccccc1	none (no result: KCNQ2 pot)
O=C(NCc1ccccc1OC(F)(F)F)C1CCC(=O)N(Cc2cccc(F)c2)C1 (stereo not given)	none (no result: KCNQ2 pot)
CCn1cnc2sc(C(=O)Nc3ccccc3OC)c(C)c2c1=O	none (no result: KCNQ2 pot)
C/C(N)=C(/C#N)C(=O)CSc1nc2ccccc2c(=O)n1Cc1ccc(F)cc1	KCNQ2 pot 5.5 | Kir21 confirm inactive | HEK293 Tl flux 167% | CHO-K1 ctr inactive | KCNQ1 sel pot 16 | KCNQ2 pot conf 3.4 | Kir21 spec inactive | KCNQ2 W236L pot inactive
CCCCCCCCN1[C@@H](CC(=O)OCC)c2cc(F)ccc2S1(=O)=O	none (no result: KCNQ2 pot)
Cc1cc(NC(=S)N(Cc2ccc(Br)cc2)Cc2ccc(C(=O)O)cc2)ccc1Cl	none (no result: KCNQ2 pot)
Cc1nc2cc(NC(=O)CCS(=O)(=O)c3ccccc3)ccc2s1	none

Screening data as filed in PubChem BioAssay.
